Tg IFNy HTS – blocks Toxoplasma gondii growth in the presence of IFN-gamma; hit rate 3.8% among 69,000; Toxoplasma gondii growth in IFN-gamma-treated host cells; active compounds read low; activity change, negative = inhibition, % (no concentration beside the values); in the data active means activity change below about -70%, passing the limit was not always enough;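 further: host cells are HeLa cells infected with Toxoplasma gondii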
* hit, by the source's call; i = inactive; ! = a repeat was not active. Many of the other results were omitted from the sample, so hits are more common in it than they were.

SMILES	Tg IFNy HTS
C=C(NC(=O)C(=C)NC(=O)c1csc(C2=N[C@@H]3c4csc(n4)[C@H]4NC(=O)c5csc(n5)[C@H]([C@](C)(O)[C@@H](C)O)NC(=O)[C@H]5CSC(=N5)/C(=C/C)NC(=O)[C@H]([C@@H](C)O)NC(=O)c5csc(n5)[C@]3(CC2)NC(=O)[C@H](C)NC(=O)C(=C)NC(=O)[C@H](C)NC(=O)[C@H]([C@@H](C)CC)N[C@@H]2C=Cc3c([C@H](C)O)cc(nc3[C@H]2O)C(=O)O[C@@H]4C)n1)C(N)=O	-72.4*
CC1(C(=O)NCc2ccc(F)cc2F)CCN(C(=O)c2c(F)cccc2F)CC1	16.7
CCS(=O)(=O)N1CC[C@@H]2[C@@H]1CCC(=O)N2CCOC	-11.6
CCn1c(C)nc2cc(NC(=O)c3cnc(N4CCOCC4)nc3)ccc21	-8.3
C[C@H](CO)N1C[C@H](C)[C@@H](CN(C)C(=O)[C@H](Cc2ccccc2)N(C)C)OCc2ccccc2-c2c(n(C)c3ccccc23)C1=O	33.2
CCOC1COC2(CCN(S(C)(=O)=O)CC2)C1 (configuration not stated)	89.2
OC(CSc1nc2ccccc2s1)Cn1c2ccccc2c2ccccc21 (configuration not stated)	-74.5*
CN(Cc1cccnc1)C1CCN(C(=O)c2ccsc2)C(C(=O)O)C1 (configuration not stated)	1.0
COC(=O)CCC(=O)N1CCc2c([nH]c3ccccc23)C1c1ccc(SC)cc1 (configuration not stated)	56.6
CNCCNC(=O)c1ccccc1Cc1ccc(Cl)cc1	90.1
O=C(NC1CC1)c1nc(C(=O)N2CCN(c3ccccc3Cl)CC2)cs1	-28.3
COc1ccc(CNC(=O)c2nc(-c3ccc(C)cc3)n3c2CCCCC3)cc1	-69.8
Fc1ccc(CN2CCO[C@H]3[C@H]2CC[C@H]3OCCCn2cccn2)cc1	-94.2*
Oc1c(Cl)cc(Cl)cc1C1Nc2cc(Cl)c(C(F)(F)F)cc2N1 (configuration not stated)	-87.5*
COc1ccccc1-c1ccc2c(c1)[C@H]1[C@H](CCN1C(=O)C1CCC1)[C@@H](CO)N2	-76.3*
COc1ccc2c3c(n(C)c2c1)[C@H](CO)N(C(=O)Nc1ccc(F)cc1)CC31CCN(Cc2ccccn2)CC1	-17.6
CCn1ncc(S(=O)(=O)N2CCC(O)(c3ccc(C)cn3)CC2)c1C	9.2
CCCC(=O)N1CCc2c([nH]c3ccccc23)C1c1ccc(OC)cc1 (configuration not stated)	i
Cc1ccc(Nc2nc3cc(C)ccc3cc2C)c(C)c1	6.6
CCn1c(=O)c(-c2nc(-c3ccc(C)cc3C)no2)c(O)c2ccc(F)cc21	76.8
Cc1oc(-c2ccc(NC(=O)c3ccc(Cl)cc3)cc2)nc1Cn1cccn1	-85.0*
CO[C@H]1CCN(Cc2cccc(C)n2)[C@H]2CN(Cc3ccncc3)C[C@@H]12	125.0
CN1CCCN=C1COC(=O)C(O)(c1ccccc1)C1CCCCC1 (configuration not stated)	-74.4*!
Cc1oc(-c2ccc(C(=O)NCc3ccc(OC(C)C)cc3)cc2)nc1CN1CCc2ccccc21	-88.4*
COc1cccc(-n2c(=O)c(C(=O)Nc3ccc(F)c(Cl)c3)c(O)c3cccnc32)c1	84.6
SMILES	Tg IFNy HTS
COc1ccc2[nH]c3c(c2c1)CCNC31C(=O)N(C)c2ccccc21 (configuration not stated)	310.6
O=C(/C=C/c1ccccc1)c1ccccc1	28.3
COc1ccc(S(=O)(=O)Nc2ccc3c(c2)C(=O)N([C@H](C)CO)C[C@@H](C)[C@@H](CN(C)Cc2ccc(C(F)(F)F)cc2)OCCCC[C@H](C)O3)cc1	-119.7*
CCCN(C)C[C@@H]1Oc2cc(/C=C/c3ccccc3)ccc2S(=O)(=O)N([C@@H](C)CO)C[C@H]1C	-90.8*
CCc1ccccc1NC(=O)c1c(O)c2ccccc2n(-c2ccccc2)c1=O	176.5
Cc1cccn2c(CC(=O)N3CCCC4(CNC(=O)O4)C3)cnc12 (configuration not stated)	-3.5
CCCc1cc(CNC(=O)c2cc(-c3cccs3)no2)on1	-4.0
COc1ccc(-c2sncc2-c2ccccc2)cc1	-109.2*
O=C(Nc1ccc(Oc2c(F)c(F)c(F)c(F)c2F)cc1)OC1CCN2Cc3ccccc3N=C12 (configuration not stated)	-98.8*
CCS(=O)(=O)N1CCC2OCCCC2(COc2ccccn2)C1 (configuration not stated)	-1.7
Cc1cc(C)c(CN2CC[C@H](CO)[C@H](O)C2)c(-n2cccn2)c1	1.7
Cc1oc(-c2ccc(C(=O)N3CCC(C)CC3)cc2)nc1CN1CCc2ccccc21	93.9
CC(C)C(=O)Nc1cc(-n2cnnc2)ccc1F	5.0
Cc1noc(C)c1NC(=O)Nc1ccc2c(c1)C(=O)N([C@@H](C)CO)C[C@H](C)[C@H](CN(C)S(=O)(=O)c1cccs1)OCCCC[C@H](C)O2	311.8
Cc1ccc(C)c(N2CCN(C(=O)Cn3ncc4c(N5CCCCC5)ncnc43)CC2)c1	-51.5
COc1ccc(-c2nn(CCC#N)c(=O)[nH]2)cc1	23.1
COc1ccc(Cl)cc1NC(=O)COc1nc(C)nc2ccccc12	-14.6
CC(C)(C)c1csc(CCNC(=O)CCn2cnc3ccccc3c2=O)n1	3.8
Cc1ccc(C)c(-c2[nH]ncc2-c2c(-c3ccccc3)ncn2CCC(N)=O)c1	-4.9
O=S(=O)(Cc1ccccc1)N1CC2CN(Cc3ccccc3)CC2C1 (configuration not stated)	-14.4
N#Cc1cc2c(ccc3ccccc32)oc1=N	142.2
COc1ccc(-c2cc(=O)c3c(O)cc(O[C@@H]4O[C@@H](CO[C@@H]5O[C@H](C)[C@@H](O)[C@H](O)[C@H]5O)[C@H](O)[C@@H](O)[C@H]4O)cc3o2)cc1O	15.2
Cc1ccc(SCCNS(C)(=O)=O)cc1	3.2
C=CCc1cc(CN2CCC3(CC2)CN(C)CCN3C)ccc1O	-57.3
Cc1oc(-c2ccccc2)nc1Cn1ccn2nc(-c3ccc(Cl)cc3)cc2c1=O	29.4
CC(=O)Nc1ccc(NC(=O)C(=O)NCCc2csc(-c3ccc(F)cc3)n2)cc1	18.6
CSc1nnc(-c2ccccc2)n1C	31.3
Cc1c(C(=O)CSc2ccc(Cl)cc2)sc2ccc(Cl)cc12	-56.6
O=C(O)CSCC(=O)NCc1ccc(-c2cccs2)s1	8.2
CCSc1nc(CC(=O)N(C)CCc2noc(C)n2)cs1	100.7

Assay outcomes deposited in PubChem BioAssay by Broad Institute.
